Compounds with a hit are over-represented: about 19% of the library has one in this group of screens.
DT40 TDP1 CPT = growth inhibition of DT40 Tdp1-/-;hTDP1 cells with camptothecin (screen for TDP1 inhibitors) | chicken DT40 Tdp1-/-;hTDP1 cells + 20 nM CPT, ATP luminescence, 48 h | Potency, µM (top dose mostly 46.2 µM), for inactives: top-dose activity change, negative = growth inhibition, usual class: inhibitors | 420,000 compounds, 12% hits; further: potency means the concentration at half of the fitted maximal effect; nearly all actives have a fitted effect of over 55% in size
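Chicken DT40 Tdp1-/- cells stably complemented with human TDP1 were seeded at 400 cells/well in medium containing 20 nM camptothecin, exposed to pin-transferred compounds, and grown at 37 °C for at least 48 hr. Viability was read as ATP luminescence.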
HT1080 IDH1KD tx = toxicity to HT-1080 IDH1 knockdown cells (counter line); HT-1080 IDH1 knockdown viability, ATP luminescence, 48 h; Potency, µM (titrated, usually from 46.1 µM), for the others: at the highest dose activity, negative = toxicity, most hits filed as cytotoxic; 360,000 compounds, 2% hits;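 further: potency means the concentration at half of the fitted maximal effect; 0% = DMSO wells and -100% = cell-free medium wells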
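Cytotoxicity counter-line: IDH1KD HT-1080, 48 h, CellTiter-Glo. Curves classed by r2, magnitude and activity.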
IL1B secr inh = inhibitors of inflammasome signaling (IL-1 beta secretion). THP-1 LPS/ATP IL-1B secretion, AlphaLISA, 16 h; stronger effect = lower value. activity change, % at 57.5 µM. 360,000 compounds, 4.7% hits. AID 743279; in the data active means activity change below about -50%; inconclusive means mostly about -30% to -49%
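Secreted IL-1B measured by AlphaLISA bead assay after 16 h compound exposure of THP-1 cells; compounds (final up to 57.5 uM) added 1 h before LPS (250 ng/mL) and ATP (1.25 mM) stimulation; lower signal means less secretion.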
HT1080-NT tox = kills 2HG-producing HT-1080-NT fibrosarcoma cells; HT-1080-NT fibrosarcoma viability, CellTiter-Glo ATP luminescence, 48 h; Potency, µM (doses to about 46.1 µM), inactives show at the top dose activity, negative = less viability, usual class: cytotoxic; 360,000 compounds, 1.6% hits; AID 686970;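 further: NT is the 2HG producing partner of a matched IDH1 knockdown line; potency means the concentration at half of the fitted maximal effect; 0% = DMSO-treated cells and -100% = media-only wells without cells; nearly all actives have a fitted effect of over 55% in size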
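750 cells/well, RPMI + 5% FBS; 2 h settle, compound pin-transfer, 48 h at 37 degrees C. CellTiter-Glo 10 min RT, luminescence. Normalized to DMSO and media-only wells.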
ELG1 DNA repair = inhibitors of ELG1-dependent DNA repair in HEK293T cells. AID 504467. 330,000 compounds, 2.3% hits. HEK293T ELG1-luciferase reporter, luminescence, 16 h; DNA damage induced by 5-fluorouridine. Potency, µM (doses to about 46.1 µM), for the others: top-dose activity change, negative = inhibition, usual class: inhibitors; further: potency means the concentration at half of the fitted maximal effect; nearly all actives have a fitted effect of over 55% in size
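Step one: seed 2,000 cells per well. Step two: pin-transfer compound or DMSO alongside 5-fluorouridine. Step three: incubate 16 hr, 37 °C, 5% CO2. Step four: add ONE-Glo, wait 30 min, read luminescence.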
DT40 TDP1 no CPT = qHTS for Inhibitors of human tyrosyl-DNA phosphodiesterase 1 (TDP1): qHTS in cells in absence of CPT; DT40 Tdp1-/- hTDP1 cells, no CPT, ATP luminescence, 48 h; Potency, µM (titrated, usually from 46.2 µM), inactives show at the highest dose activity change, negative = growth inhibition, most hits filed as inhibitors; 420,000 compounds, 15% hits; AID 686978, 2013; further: potency means the concentration at half of the fitted maximal effect; nearly all actives have a fitted effect of over 55% in size
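Camptothecin absent (DMSO only). Human TDP1-complemented DT40 knockout cells, 400 cells/well, 37 °C for minimum 48 hr; ATP measured via CellTiter-Glo, 30 min dark incubation, luminescence.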
Numbers without * were called inactive; u = inconclusive; x = not tested or not shown. Unless noted, the call rests on the fitted dose curve; in most records, active means well fitted curve in the direction sought with a large enough effect; inconclusive means small, poorly fitted or top-dose-only effect, or another doubt; inactive means no such curve, though single readings can be large; an effect the other way counts as inactive or inconclusive. Unless noted, on the % scale 0 is the no-effect control and ±100 the full control effect.

SMILES	DT40 TDP1 CPT	HT1080 IDH1KD tx	IL1B secr inh	HT1080-NT tox	ELG1 DNA repair	DT40 TDP1 no CPT
CC(=O)Nc1cncc(-c2cccc(S(C)(=O)=O)c2)n1	1.1%	9.9%	-12.5	u	x	-1.2%
Cc1ccc(Cl)cc1N1CCN(CCCNC(=O)c2ccc3nc(N4CCCCC4)sc3c2)CC1	20.6µM*	x	x	x	x	11.6µM*
COc1ccccc1NC(=O)CSc1nnc(CCC(=O)Nc2ccccc2F)n1C	-10.4%	-0.8%	-12.9	-0.9%	-0.1%	-26.5%
CCCCn1c(N)c(N(CCOC)C(=O)C2CCN(c3ncnc4sc(C)c(C)c34)CC2)c(=O)[nH]c1=O	5.2%	4.9%	3.6	0.6%	u	u
O=C(c1ccc2c(c1)N(Cc1cccc(Cl)c1)C(=O)c1ccccc1S2=O)N1CCC(Cc2ccccc2)CC1 (stereo unspecified)	3.26µM*	x	x	x	x	4.61µM*
CC1(C(=O)O)CCCN1C(=O)c1cccc(C(F)(F)F)c1 (stereo unspecified)	5.5%	9.6%	-9.7	-1.8%	x	2.7%
COc1ccc(/C=C/C(=O)OCC(=O)NCCC2=CCCCC2)cc1S(=O)(=O)N1CCOCC1	-29.3%	-5.6%	-5.7	-7.3%	-0.8%	-18.8%
CCc1ccc([C@H]2[C@@H]3C(=O)C[C@@H]4C(=O)NC(=O)[C@@H]4[C@@H]3CN2S(=O)(=O)c2ccc(C)cc2)cc1	0.3%	14.0%	-7.8	19.4%	x	-8.2%
Nc1ccn([C@@H]2O[C@H](CNCc3ccc(-c4cc(C(F)(F)F)ccc4Cl)o3)[C@@H](O)[C@H]2O)c(=O)n1	0.7%	-1.6%	u	1.3%	x	4.7%
COc1ccc(-c2cc(C(=O)Nc3sc4c(c3C#N)CCCC4)c3ccccc3n2)cc1	-21.6%	-1.5%	-6.9	-1.2%	u	u
COc1ccc(N2CCN(S(=O)(=O)c3ccc4c(c3)CCCC4)CC2)c([N+](=O)[O-])c1	16.4µM*	-28.4%	-61.8*	u	-8.8%	23.1µM*
CCN(CCCNC(=O)C1CCCN(S(=O)(=O)CC)C1)c1cccc(C)c1 (stereo unspecified)	23.1µM*	-4.4%	4.7	1.9%	-6.2%	14.6µM*
N=C1CCC(=N)c2c1c(O)c1ccccc1c2O	u	u	u	23.1µM*	u	u
Oc1cccc(C=NN=C2c3ccccc3-c3ccccc32)c1	-2.4%	-23.5%	-18.8	-5.6%	x	-29.5%
Cc1ccc(NC(=S)Nc2ccc(C(C)C)cc2)cc1S(=O)(=O)N1CCCCCC1	23.1µM*	20.6µM*	-88.9*	u	11.6µM*	16.4µM*
CC(=O)c1sc(NC(=O)COc2ccc(C)c(C)c2)nc1C	-25.3%	13.5%	-2.3	2.0%	0.0%	-20.4%
O=C(NC(=S)Nc1cccc(Cl)c1Cl)C1CC1	13µM*	-9.2%	77.3	-11.3%	u	u
Cc1ccc(NC(=O)CN2CCc3ccccc3C2)cc1S(=O)(=O)N(C)C	u	2.1%	18.1	11.0%	u	23.1µM*
O=C(Nc1ncc(Cc2ccc(SC(F)F)cc2)s1)c1ccccc1	2.91µM*	6.51µM*	-6.2	4.61µM*	u	2.31µM*
NC(=O)c1ccccc1N/C=C/C(=O)c1ccc(Cl)cc1Cl	u	-15.0%	-54.8*	-18.9%	u	18.4µM*
Cc1ccc(C(=O)Nc2ncc(Cc3ccccc3)s2)o1	-23.0%	x	0.0	x	u	-9.7%
CCC(CC)C(=O)N(C)c1c(C)nc2c(OCc3cccc(OC)c3)cccn12	u	-1.4%	0.3	-19.2%	x	20.6µM*
CC(=O)Oc1ccc(C(=O)Nc2ccc(C3(C#N)CCCC3)cc2)cc1	16.4µM*	u	-59.4*	-15.2%	u	16.4µM*

Assay outcomes from PubChem.
